Inhibition data for one compound are collected here from ChEMBL document CHEMBL1961873, “Compounds: GSK PKIS; Assays: Nanosyn kinase panel” (2012).

Test [1] has as its target Sphingosine kinase 1 (Homo sapiens) (UniProt Q9NYA1). The settings on record: at 1 µM.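 Further: mean SPHK1 inhibition value reported from the GSK PKIS kinase panel screen.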
Test [2] addresses T1, Sphingosine kinase 2 (Homo sapiens) (UniProt Q9NRA0).
T1 sequence (whole entry): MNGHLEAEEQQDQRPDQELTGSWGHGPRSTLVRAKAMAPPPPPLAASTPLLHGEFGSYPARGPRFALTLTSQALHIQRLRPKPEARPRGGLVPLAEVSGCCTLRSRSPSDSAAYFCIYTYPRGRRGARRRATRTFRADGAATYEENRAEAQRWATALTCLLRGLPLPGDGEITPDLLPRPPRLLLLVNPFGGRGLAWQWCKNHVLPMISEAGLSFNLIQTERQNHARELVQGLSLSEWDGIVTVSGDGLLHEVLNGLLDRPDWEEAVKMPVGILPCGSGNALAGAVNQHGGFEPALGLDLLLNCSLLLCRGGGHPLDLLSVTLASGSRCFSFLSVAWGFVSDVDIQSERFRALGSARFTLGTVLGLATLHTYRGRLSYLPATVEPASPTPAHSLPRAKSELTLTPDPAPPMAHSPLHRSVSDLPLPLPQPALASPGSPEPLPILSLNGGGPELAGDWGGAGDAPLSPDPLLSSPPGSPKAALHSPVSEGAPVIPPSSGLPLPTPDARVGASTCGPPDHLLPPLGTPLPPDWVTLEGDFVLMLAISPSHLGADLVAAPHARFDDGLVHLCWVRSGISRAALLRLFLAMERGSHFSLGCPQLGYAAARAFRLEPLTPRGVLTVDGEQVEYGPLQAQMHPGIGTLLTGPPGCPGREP
The settings on record: at 0.1 µM.

Test [3] addresses T1, Sphingosine kinase 2 (Homo sapiens). The conditions noted are these: at 1 µM.
Test [4] has as its target Casein kinase II subunit alpha (Homo sapiens) (UniProt P68400). The settings on record: at 0.1 µM.
The target is the same in test [5]. The conditions noted are these: at 1 µM.
The target of test [6] is T2, Inhibitor of nuclear factor kappa-B kinase subunit alpha (Homo sapiens) (UniProt O15111).
T2 sequence (whole entry): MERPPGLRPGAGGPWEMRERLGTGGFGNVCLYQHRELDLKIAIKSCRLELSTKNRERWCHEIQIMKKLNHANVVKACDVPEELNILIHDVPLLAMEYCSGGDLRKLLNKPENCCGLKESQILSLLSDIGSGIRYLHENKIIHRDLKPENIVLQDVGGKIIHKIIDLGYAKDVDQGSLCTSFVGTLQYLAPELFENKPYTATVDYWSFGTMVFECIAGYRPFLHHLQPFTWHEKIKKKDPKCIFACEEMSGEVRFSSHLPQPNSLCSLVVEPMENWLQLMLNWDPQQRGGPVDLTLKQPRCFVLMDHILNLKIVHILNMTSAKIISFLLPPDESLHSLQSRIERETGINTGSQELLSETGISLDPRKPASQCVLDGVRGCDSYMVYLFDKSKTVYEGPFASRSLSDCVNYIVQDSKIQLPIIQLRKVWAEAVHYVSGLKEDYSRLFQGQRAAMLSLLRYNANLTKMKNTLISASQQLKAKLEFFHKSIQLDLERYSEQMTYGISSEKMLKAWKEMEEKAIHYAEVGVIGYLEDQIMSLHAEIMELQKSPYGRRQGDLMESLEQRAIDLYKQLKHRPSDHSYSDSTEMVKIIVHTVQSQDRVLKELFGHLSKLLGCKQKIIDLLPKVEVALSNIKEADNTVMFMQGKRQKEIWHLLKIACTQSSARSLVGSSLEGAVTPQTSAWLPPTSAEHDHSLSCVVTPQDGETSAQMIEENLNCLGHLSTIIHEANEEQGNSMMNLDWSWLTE
The conditions noted are these: at 0.1 µM.

In test [7] the target is T2, Inhibitor of nuclear factor kappa-B kinase subunit alpha (Homo sapiens). The settings on record: at 1 µM.
Test [8] addresses T3, Inhibitor of nuclear factor kappa-B kinase subunit beta (Homo sapiens) (UniProt O14920).
T3 sequence (whole entry): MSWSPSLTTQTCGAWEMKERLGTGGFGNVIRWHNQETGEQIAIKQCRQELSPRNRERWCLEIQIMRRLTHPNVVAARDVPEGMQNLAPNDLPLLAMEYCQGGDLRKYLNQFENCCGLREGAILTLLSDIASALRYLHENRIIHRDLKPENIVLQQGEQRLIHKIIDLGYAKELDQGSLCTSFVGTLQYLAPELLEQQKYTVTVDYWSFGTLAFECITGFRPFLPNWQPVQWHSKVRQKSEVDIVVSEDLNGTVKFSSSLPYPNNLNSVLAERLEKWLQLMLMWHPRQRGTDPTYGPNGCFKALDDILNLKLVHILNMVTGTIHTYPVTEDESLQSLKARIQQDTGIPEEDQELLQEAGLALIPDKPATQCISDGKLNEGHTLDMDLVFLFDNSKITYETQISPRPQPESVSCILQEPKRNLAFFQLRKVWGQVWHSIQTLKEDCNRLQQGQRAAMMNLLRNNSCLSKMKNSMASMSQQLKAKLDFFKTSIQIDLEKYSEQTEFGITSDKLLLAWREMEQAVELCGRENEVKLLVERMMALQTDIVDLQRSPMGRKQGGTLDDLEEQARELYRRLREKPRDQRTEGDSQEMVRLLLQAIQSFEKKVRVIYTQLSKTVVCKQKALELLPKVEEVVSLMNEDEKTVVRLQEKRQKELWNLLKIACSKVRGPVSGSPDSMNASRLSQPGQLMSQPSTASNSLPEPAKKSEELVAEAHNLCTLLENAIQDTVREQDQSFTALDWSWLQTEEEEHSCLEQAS
The settings on record: at 0.1 µM.

Test [9] deals with T3, Inhibitor of nuclear factor kappa-B kinase subunit beta (Homo sapiens). The conditions noted are these: at 1 µM.
Test [10] deals with T4, Inhibitor of nuclear factor kappa-B kinase subunit epsilon (Homo sapiens) (UniProt Q14164).
T4 sequence (whole entry): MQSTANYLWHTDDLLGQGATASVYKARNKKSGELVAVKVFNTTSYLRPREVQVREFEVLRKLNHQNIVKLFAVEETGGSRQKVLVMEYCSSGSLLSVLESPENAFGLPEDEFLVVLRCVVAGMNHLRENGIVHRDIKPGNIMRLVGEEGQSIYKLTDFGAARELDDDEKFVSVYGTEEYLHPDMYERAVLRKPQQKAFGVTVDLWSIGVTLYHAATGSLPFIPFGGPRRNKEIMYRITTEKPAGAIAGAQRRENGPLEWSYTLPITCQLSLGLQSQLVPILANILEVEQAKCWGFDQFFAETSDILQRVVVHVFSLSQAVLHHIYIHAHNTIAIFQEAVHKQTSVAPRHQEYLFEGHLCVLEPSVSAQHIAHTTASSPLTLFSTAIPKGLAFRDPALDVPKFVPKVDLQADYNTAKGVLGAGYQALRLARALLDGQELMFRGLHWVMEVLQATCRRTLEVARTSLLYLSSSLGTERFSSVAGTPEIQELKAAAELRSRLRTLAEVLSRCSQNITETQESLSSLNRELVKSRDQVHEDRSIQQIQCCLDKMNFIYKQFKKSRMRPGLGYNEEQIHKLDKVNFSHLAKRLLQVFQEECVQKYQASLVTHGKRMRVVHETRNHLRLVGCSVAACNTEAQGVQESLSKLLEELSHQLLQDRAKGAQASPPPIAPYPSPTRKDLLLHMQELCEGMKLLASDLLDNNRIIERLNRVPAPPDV
The settings on record: at 0.1 µM.

Test [11] concerns the target T4, Inhibitor of nuclear factor kappa-B kinase subunit epsilon (Homo sapiens). The conditions noted are these: at 1 µM.
Test [12] concerns the target T5, Serine/threonine-protein kinase Nek1 (Homo sapiens) (UniProt Q96PY6).
T5 sequence (whole entry): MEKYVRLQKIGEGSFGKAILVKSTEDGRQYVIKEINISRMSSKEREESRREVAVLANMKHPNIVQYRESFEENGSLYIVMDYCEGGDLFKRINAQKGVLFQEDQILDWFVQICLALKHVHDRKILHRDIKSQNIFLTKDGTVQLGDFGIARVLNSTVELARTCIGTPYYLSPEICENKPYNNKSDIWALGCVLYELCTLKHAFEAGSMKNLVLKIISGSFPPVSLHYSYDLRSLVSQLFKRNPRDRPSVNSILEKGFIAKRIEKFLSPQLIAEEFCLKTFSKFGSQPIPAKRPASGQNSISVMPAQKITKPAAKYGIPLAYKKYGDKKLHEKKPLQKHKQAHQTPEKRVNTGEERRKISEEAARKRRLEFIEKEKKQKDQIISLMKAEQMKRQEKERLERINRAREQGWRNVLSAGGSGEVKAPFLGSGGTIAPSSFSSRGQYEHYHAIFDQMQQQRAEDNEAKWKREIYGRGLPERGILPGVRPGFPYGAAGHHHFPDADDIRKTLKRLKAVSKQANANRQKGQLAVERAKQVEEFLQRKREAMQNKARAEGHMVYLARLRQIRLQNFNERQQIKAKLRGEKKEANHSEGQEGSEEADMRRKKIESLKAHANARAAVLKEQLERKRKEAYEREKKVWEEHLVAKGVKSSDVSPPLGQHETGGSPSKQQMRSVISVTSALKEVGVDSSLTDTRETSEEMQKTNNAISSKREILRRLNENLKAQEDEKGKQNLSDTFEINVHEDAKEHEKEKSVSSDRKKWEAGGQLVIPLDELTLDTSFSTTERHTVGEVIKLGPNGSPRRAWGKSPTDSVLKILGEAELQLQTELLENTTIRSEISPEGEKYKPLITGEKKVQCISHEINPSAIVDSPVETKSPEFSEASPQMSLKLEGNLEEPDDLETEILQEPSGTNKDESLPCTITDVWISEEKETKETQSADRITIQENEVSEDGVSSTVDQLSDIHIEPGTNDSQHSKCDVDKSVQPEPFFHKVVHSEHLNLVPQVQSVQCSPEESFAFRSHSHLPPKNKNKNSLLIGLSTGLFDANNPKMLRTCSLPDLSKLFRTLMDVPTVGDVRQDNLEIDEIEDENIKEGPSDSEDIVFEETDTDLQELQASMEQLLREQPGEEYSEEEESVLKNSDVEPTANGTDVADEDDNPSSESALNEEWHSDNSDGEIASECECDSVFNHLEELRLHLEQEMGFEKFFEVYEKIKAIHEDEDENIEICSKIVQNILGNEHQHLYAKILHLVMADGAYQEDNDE
The settings on record: at 0.1 µM.

In test [13] the target is T5, Serine/threonine-protein kinase Nek1 (Homo sapiens). The settings on record: at 1 µM.
For test [14], the target named is T6, Serine/threonine-protein kinase Nek2 (Homo sapiens) (UniProt P51955).
T6 sequence (whole entry): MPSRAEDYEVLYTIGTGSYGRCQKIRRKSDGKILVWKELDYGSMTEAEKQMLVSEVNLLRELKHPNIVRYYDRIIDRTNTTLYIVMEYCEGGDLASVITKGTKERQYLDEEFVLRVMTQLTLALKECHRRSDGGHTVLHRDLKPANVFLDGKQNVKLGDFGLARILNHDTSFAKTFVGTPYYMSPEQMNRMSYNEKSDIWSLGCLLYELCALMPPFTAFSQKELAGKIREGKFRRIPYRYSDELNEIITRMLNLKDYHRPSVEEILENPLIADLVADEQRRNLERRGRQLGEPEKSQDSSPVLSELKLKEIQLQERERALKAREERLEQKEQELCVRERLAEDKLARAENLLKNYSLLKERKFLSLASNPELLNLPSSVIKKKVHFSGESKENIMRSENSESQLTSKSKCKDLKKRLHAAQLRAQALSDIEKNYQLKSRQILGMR
The settings on record: at 0.1 µM.

The target in test [15] is T6, Serine/threonine-protein kinase Nek2 (Homo sapiens). The settings on record: at 1 µM.
Test [16] addresses Serine/threonine-protein kinase Nek6 (Homo sapiens) (UniProt Q9HC98). The settings on record: at 0.1 µM.
For test [17] the target is unchanged. The conditions noted are these: at 1 µM.
In test [18] the target is Serine/threonine-protein kinase Nek7 (Homo sapiens) (UniProt Q8TDX7). The settings on record: at 0.1 µM.
Serine/threonine-protein kinase Nek7 (Homo sapiens), sequence (Q8TDX7 whole entry, looked up): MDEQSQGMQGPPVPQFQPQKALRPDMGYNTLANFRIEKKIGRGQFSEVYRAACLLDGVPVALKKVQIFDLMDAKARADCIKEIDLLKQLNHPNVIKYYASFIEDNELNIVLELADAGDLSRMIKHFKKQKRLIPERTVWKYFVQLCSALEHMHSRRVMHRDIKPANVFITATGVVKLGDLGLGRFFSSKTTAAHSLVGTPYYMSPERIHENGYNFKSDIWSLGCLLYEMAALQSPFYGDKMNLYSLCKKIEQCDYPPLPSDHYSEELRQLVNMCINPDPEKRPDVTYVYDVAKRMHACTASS
The target is the same in test [19]. The settings on record: at 1 µM.
Test [20] deals with T7, Serine/threonine-protein kinase Nek9 (Homo sapiens) (UniProt Q8TD19).
T7 sequence (whole entry): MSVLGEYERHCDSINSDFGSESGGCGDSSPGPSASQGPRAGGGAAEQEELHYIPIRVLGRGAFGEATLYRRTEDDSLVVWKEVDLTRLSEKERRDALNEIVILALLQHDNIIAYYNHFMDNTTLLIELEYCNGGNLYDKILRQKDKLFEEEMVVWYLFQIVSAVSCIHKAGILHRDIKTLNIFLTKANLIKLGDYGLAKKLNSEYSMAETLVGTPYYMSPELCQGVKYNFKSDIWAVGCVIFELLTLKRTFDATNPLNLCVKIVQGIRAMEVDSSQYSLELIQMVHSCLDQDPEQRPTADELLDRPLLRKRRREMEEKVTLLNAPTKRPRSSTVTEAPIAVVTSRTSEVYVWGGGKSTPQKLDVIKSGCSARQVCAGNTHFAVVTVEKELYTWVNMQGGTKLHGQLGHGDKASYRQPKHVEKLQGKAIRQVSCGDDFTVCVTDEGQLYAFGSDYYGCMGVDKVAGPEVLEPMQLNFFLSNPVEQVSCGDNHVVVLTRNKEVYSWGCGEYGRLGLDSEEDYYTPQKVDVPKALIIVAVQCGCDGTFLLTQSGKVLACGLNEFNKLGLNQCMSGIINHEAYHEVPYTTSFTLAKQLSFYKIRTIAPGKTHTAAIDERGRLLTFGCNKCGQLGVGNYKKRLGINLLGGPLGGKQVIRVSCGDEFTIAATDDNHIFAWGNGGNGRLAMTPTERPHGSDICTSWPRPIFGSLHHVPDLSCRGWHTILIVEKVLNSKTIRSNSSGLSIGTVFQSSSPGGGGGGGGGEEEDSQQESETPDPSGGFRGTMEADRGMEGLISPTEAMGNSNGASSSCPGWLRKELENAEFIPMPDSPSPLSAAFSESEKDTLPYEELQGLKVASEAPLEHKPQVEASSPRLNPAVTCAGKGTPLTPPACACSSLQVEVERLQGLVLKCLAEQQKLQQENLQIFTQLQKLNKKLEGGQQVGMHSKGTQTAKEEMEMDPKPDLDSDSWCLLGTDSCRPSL
The settings on record: at 0.1 µM.

Serine/threonine-protein kinase Nek6 (Homo sapiens), sequence (Q9HC98 whole entry): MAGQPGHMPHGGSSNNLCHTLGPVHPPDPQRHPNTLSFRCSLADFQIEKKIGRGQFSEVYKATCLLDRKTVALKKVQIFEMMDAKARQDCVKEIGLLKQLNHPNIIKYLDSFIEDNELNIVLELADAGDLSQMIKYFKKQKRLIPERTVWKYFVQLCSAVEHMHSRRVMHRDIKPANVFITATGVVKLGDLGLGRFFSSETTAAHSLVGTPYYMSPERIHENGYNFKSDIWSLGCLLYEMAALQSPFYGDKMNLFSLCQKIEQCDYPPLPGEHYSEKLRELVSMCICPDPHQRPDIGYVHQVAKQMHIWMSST
Casein kinase II subunit alpha (Homo sapiens), sequence (P68400 whole entry, looked up): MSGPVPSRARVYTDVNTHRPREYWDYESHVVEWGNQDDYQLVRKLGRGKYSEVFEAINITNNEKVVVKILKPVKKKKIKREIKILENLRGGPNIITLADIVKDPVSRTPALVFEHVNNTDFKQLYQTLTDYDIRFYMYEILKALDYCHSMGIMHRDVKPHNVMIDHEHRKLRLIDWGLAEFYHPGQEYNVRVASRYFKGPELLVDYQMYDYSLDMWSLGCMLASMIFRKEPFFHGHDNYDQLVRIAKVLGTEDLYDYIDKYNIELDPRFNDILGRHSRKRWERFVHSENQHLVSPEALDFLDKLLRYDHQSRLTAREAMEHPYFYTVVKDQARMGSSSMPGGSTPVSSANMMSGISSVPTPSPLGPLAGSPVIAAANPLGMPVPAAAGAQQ
Sphingosine kinase 1 (Homo sapiens), sequence (Q9NYA1 whole entry): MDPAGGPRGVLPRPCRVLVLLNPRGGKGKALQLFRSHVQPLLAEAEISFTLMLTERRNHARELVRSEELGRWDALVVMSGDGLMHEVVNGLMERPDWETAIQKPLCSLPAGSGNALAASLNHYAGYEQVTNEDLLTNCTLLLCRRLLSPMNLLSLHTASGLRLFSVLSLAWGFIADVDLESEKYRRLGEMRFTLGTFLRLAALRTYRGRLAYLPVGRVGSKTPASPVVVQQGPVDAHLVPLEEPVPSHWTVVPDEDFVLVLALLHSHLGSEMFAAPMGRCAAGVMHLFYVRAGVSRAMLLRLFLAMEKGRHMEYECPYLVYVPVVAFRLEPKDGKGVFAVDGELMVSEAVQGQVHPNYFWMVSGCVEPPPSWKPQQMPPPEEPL

Usually inhibition stands for the relative decrease from the control value, in per cent. For the compound `CN(C)CCOc1ccc(-c2nc(-c3ccncc3)c(-c3ccc4c(c3)CC/C4=N\O)[nH]2)cc1`, the inhibition in [1] was -0.62%; in [2], -0.49%; in test [3], -0.4%; in test [4], 3.04%; in test [5], 7.33%; in test [6] it was 6.61%. The inhibition in test [7] came out at 7.1%; in [8] it was 0.93%; in [9], 0.86%; in [10], 9.22%; in [11] it was 7.42%; in test [12], 0.81%. The inhibition amounted to 5.31% in test [13]; 2.72% in test [14]; 4.52% in test [15]; 3.81% in test [16]; 0.68% in test [17]; 1.62% in test [18]. Also, the results for the inhibition in [19] and in test [20] were 2.67% and 4.08%, respectively.
